These results are taken from ChEMBL document CHEMBL4513141, “CO-ADD screening of NIH (USA) - Clinical Collection” (2021).

Measured potencies and affinities stand elsewhere.

One assay has as its system Staphylococcus aureus. As to conditions: Concentration 20 uM; ASSAY_TEST Inhibition of Bacterial Growth; detection method Absorption (OD600); MEDIA CAMHB; plate type 384well; NBS; CORNING #3640; time 18 hr.
The test system of the next assay is Escherichia coli. As to conditions: Concentration 20 uM; ASSAY_TEST Inhibition of Bacterial Growth; detection method Absorption (OD600); MEDIA CAMHB; plate type 384well; NBS; CORNING #3640; time 18 hr.

Turning to `CN1C(C(=O)Nc2ccccn2)=C(O)c2ccccc2S1(=O)=O.O`, the Inhibition in the assay on Staphylococcus aureus is 15.17%; in the assay on Escherichia coli, -5.74%.
The like results for `CCOC(=O)[C@H](CCc1ccccc1)N[C@@H](C)C(=O)N1[C@H](C(=O)O)C[C@@H]2CCC[C@@H]21` were, in that order, 17.44% and 1.83%.
The like results for `CCOC(=O)C1=C(C)NC(C)=C(C(=O)OC)C1c1cccc(Cl)c1Cl` (centres undefined) [FELODIPINE] were, in that order, 13.21% and 4.41%.
Taken in the same sequence, the figures for `NC(Cc1cc(I)c(Oc2ccc(O)c(I)c2)c(I)c1)C(=O)O` (centres undefined) [RATHYRONINE] were 11.14% and 4.17%.
`Nc1nc(N)c2nc(-c3ccccc3)c(N)nc2n1`: the values for the Inhibition with Staphylococcus aureus and in the assay with Escherichia coli were -4.86% and 10.99%, respectively.
In the case of `CC(=O)Nc1nnc(S(N)(=O)=O)s1` [ACETAZOLAMIDE], the Inhibition in the assay with Staphylococcus aureus was 15.7%; in the assay with Escherichia coli it was -1.89%.
The like results for `Br.CN(C)CCCC1(c2ccc(F)cc2)OCc2cc(C#N)ccc21` (centres undefined) [CITALOPRAM HYDROBROMIDE] were, in that order, 3.11% and -2.5%.
Taken in the same sequence, the figures for `CC(Cc1ccccc1)(NC(=O)CN)c1ccccc1.Cl` (centres undefined) [REMACEMIDE HYDROCHLORIDE] were 12.25% and -0.35%.
Take `CCCCNc1cc(C(=O)O)cc(S(N)(=O)=O)c1Oc1ccccc1` [BUMETANIDE]: the figures for the Inhibition in the assay with Staphylococcus aureus and in the assay on Escherichia coli were 10.97% and 5.78%, respectively.
Taken in the same sequence, the figures for `CN(C/C=C/C#CC(C)(C)C)Cc1cccc2ccccc12.Cl` [TERBINAFINE HYDROCHLORIDE] were 10.26% and 3%.
Take `O=c1cnn([C@@H]2O[C@H](CO)[C@@H](O)[C@H]2O)c(=O)[nH]1` [6-AZAURIDINE]: the Inhibition is -22.3% in the assay on Staphylococcus aureus and 4.59% in the assay with Escherichia coli.
Taken in the same sequence, the figures for `Cl.NC1CCN(c2cccc(Cl)n2)CC1` were 8.14% and 8.42%.
The like results for `COc1ccc(CN2CCN(C(c3ccc(F)cc3)c3ccc(F)cc3)CC2)c(OC)c1OC.Cl.Cl` were, in that order, 8.66% and -0.33%.
In the case of `COCCOC(=O)C1=C(C)NC(C)=C(C(=O)OC(C)C)C1c1cccc([N+](=O)[O-])c1` (centres undefined) [NIMODIPINE], the figures for the Inhibition in the assay with Staphylococcus aureus and in the assay on Escherichia coli were 7.57% and 4.2%, respectively.
The like results for `CC(C)(C)NC(=O)[C@@H]1CN(Cc2cccnc2)CCN1C[C@@H](O)C[C@@H](Cc1ccccc1)C(=O)N[C@H]1c2ccccc2C[C@H]1O.O=S(=O)(O)O` [INDINAVIR SULFATE] were, in that order, 6.61% and 5.22%.
As to `CN(C)c1nc(N(C)C)nc(N(C)C)n1` [ALTRETAMINE], the Inhibition in the assay on Staphylococcus aureus was 15.78%; in the assay with Escherichia coli it was -2.16%.
The like results for `Cc1cn([C@H]2C=C[C@@H](CO)O2)c(=O)[nH]c1=O` [STAVUDINE] were, in that order, 17.22% and 4.38%.

A word on the Inhibition: it is the change of the read-out against control, counted positive when it falls.
